Test in all cases: yeast three-hybrid, YBZ-1, SC-Leu-His + 0.5 mM 3-AT, 4 days
Holding throughout (conditions): tags: N-Gal4 AD-HA kept; label: inside an RPR1-promoter hybrid RNA with tandem MS2 sites; ssRNA

In one assay the target is PUM1 PUF domain R1-GHR (Homo sapiens, UniProt Q14671 828-1176, S863G;R864H;Q867R). A digest of the protocol:
(§1)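 Each repeat of the Pumilio-1 PUF domain was randomized at its three base-contacting residues, and these libraries were co-expressed from a centromeric plasmid with matching RNA elements in strain YBZ-1. After four days on SC-Leu (input) or SC-Leu-His + 0.5 mM 3-AT (selection), the repeat regions were PCR-amplified and Illumina-sequenced. The interaction score compares variant frequency between input and selection as a log change, computed in log2 with a pseudocount of 1 for absent variants.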

For a further assay, the target named is T1, PUM1 PUF domain R6-SWD (Homo sapiens, UniProt Q14671 828-1176, N1043S;Y1044W;Q1047D).
T1 sequence: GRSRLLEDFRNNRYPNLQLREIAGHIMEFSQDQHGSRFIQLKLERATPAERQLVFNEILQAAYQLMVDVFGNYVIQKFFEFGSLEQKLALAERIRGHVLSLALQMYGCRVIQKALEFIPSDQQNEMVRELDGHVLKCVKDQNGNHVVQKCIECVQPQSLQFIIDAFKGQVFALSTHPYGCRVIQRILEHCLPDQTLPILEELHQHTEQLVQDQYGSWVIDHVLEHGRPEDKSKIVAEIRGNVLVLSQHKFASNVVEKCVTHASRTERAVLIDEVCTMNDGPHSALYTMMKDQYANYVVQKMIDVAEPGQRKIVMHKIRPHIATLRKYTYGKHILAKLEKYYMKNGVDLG
A digest of the protocol: as §1

A further assay concerns the target PUM1 PUF domain R5-FRT (Homo sapiens, UniProt Q14671 828-1176, C1007F;Q1011T). A digest of the protocol: as §1
A further assay deals with PUM1 PUF domain R3-GPK (Homo sapiens, UniProt Q14671 828-1176, C935G;R936P;Q939K). A digest of the protocol: as §1
Another assay has as its target PUM1 PUF domain R7-KTE (Homo sapiens, UniProt Q14671 828-1176, S1079K;N1080T). A digest of the protocol: as §1
The next assay addresses PUM1 PUF domain R7-EYN (Homo sapiens, UniProt Q14671 828-1176, S1079E;N1080Y;E1083N). A digest of the protocol: as §1
In a further assay the target is PUM1 PUF domain R7-RGN (Homo sapiens, UniProt Q14671 828-1176, S1079R;N1080G;E1083N). A digest of the protocol:
as §1

In another assay the target is PUM1 PUF domain R8-MHP (Homo sapiens, UniProt Q14671 828-1176, N1122M;Y1123H;Q1126P). A digest of the protocol:
as §1

The next assay addresses PUM1 PUF domain R8-HFD (Homo sapiens, UniProt Q14671 828-1176, N1122H;Y1123F;Q1126D). A digest of the protocol: as §1
The next assay deals with PUM1 PUF domain R5-RAM (Homo sapiens, UniProt Q14671 828-1176, C1007R;R1008A;Q1011M). A digest of the protocol: as §1

Experimental findings from article PMC8384837, “Expanding the binding specificity for RNA recognition by a PUF domain” are described below.

With “GGCUAGAACUAGUGGAUCCCCCGGCGCCCGGCGGCUCGAGCCCGGGUAAGUGUAAAUUGUCUGCAUGCCGCCGGGCGCCAUGCCUGCAGGUCGACUCUAGAAAACAUG”, the binding signal with PUM1 PUF domain R1-GHR was 1.34 log2 enrichment (interaction score). For “GGCUAGAACUAGUGGAUCCCCCGGCGCCCGGCGGCUCGAGCCCGGGUAAGUGGAAAUAGUCUGCAUGCCGCCGGGCGCCAUGCCUGCAGGUCGACUCUAGAAAACAUG”, in the assay with PUM1 PUF domain R6-SWD, the binding signal is 5.64 log2 enrichment (interaction score). Regarding “GGCUAGAACUAGUGGAUCCCCCGGCGCCCGGCGGCUCGAGCCCGGGUAAGUGUUAAUAGUCUGCAUGCCGCCGGGCGCCAUGCCUGCAGGUCGACUCUAGAAAACAUG”, the binding signal with PUM1 PUF domain R5-FRT was 1.56 log2 enrichment (interaction score). Consider “GGCUAGAACUAGUGGAUCCCCCGGCGCCCGGCGGCUCGAGCCCGGGUAAGUGUAAUUAGUCUGCAUGCCGCCGGGCGCCAUGCCUGCAGGUCGACUCUAGAAAACAUG”, for which the binding signal with PUM1 PUF domain R3-GPK was 3.25 log2 enrichment (interaction score). On to “GGCUAGAACUAGUGGAUCCCCCGGCGCCCGGCGGCUCGAGCCCGGGUAAGUGUAAAUCGUCUGCAUGCCGCCGGGCGCCAUGCCUGCAGGUCGACUCUAGAAAACAUG”, for which the binding signal in the assay with PUM1 PUF domain R1-GHR is 2.23 log2 enrichment (interaction score). “GGCUAGAACUAGUGGAUCCCCCGGCGCCCGGCGGCUCGAGCCCGGGUAAGUCUAAAUAGUCUGCAUGCCGCCGGGCGCCAUGCCUGCAGGUCGACUCUAGAAAACAUG”: the figures for the binding signal with PUM1 PUF domain R7-KTE, in the assay with PUM1 PUF domain R7-EYN and with PUM1 PUF domain R7-RGN were 2.46 log2 enrichment (interaction score), 3.13 log2 enrichment (interaction score) and 3.02 log2 enrichment (interaction score), respectively. As to “GGCUAGAACUAGUGGAUCCCCCGGCGCCCGGCGGCUCGAGCCCGGGUAAGCGUAAAUAGUCUGCAUGCCGCCGGGCGCCAUGCCUGCAGGUCGACUCUAGAAAACAUG”, the figures for the binding signal with PUM1 PUF domain R8-MHP and in the assay with PUM1 PUF domain R8-HFD were 2.6 log2 enrichment (interaction score) and 2.46 log2 enrichment (interaction score), respectively.

As for “GGCUAGAACUAGUGGAUCCCCCGGCGCCCGGCGGCUCGAGCCCGGGUAAGUGUCAAUAGUCUGCAUGCCGCCGGGCGCCAUGCCUGCAGGUCGACUCUAGAAAACAUG”, the binding signal is 2.21 log2 enrichment (interaction score) in the assay with PUM1 PUF domain R5-FRT and 2.69 log2 enrichment (interaction score) with PUM1 PUF domain R5-RAM.
